Experimental findings from PubChem BioAssay AID588397 (National Center for Advancing Translational Sciences (NCATS), 2011) are described below.

Screen size: about 1,300 compounds; about 1,000 (77%) were called active. Not shown: some 7% with an inconclusive outcome. The set was probably picked from earlier hits. Some of the results follow. Unmarked numbers belong to inactive results. Calls follow the shape of the dose curve; as a rule, active = well fitted inhibition curve with a large enough effect; inconclusive = small, poorly fitted or top-dose-only effect; inactive = no such curve, though single readings can be large or run the other way.
% is scaled to controls: 0 for no effect and ±100 for the full control effect; potency is read from the fitted curve at half-maximal effect.

The test is described as follows: qHTS of small molecules that selectively kill Giardia lamblia: Hit Validation.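 Also: viability measured as ATP content by luminescence so killing lowers signal; nearly all actives have a fitted effect of over 65% in size.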 Conditions: Giardia lamblia trophozoite viability, dose-response; series mostly up to 38.3 µM; activity change, negative = killing: at the top concentration. From the text:
Giardia lamblia is a human pathogen afflicting impoverished nations, and the most common cause of outbreaks of diarrhea in the United States. Giardia has been classified by the CDC as a category B bioterrorism organism. The favored anti giardiasis drugs in the US are metronidazole or tinidazole, compounds that have undesirable side effects. Moreover, increasing resistance to drug regimes and recurrence are a concern. It is thus clear that alternative drug treatments are needed.
In a collaboration between the University of Maryland, College Park and the NIH Chemical Genomics Center, a bioluminescence Giardia viability assay based on the trophozoites' ATP content was developed. This assay is suitable for high throughput screening, and miniaturized the assay for compound screening in 1536-well plates. The goal of the project is to screen the Molecular Libraries Small Molecule Repository (MLSMR) for compounds that selectively kill Giardia trophozoites.
NIH Chemical Genomics Center [NCGC]
NIH Molecular Libraries Probe Centers Network [MLPCN]
Assay Submitter (PI): Osnat Herzberg, University of Maryland, College Park, MD.
1. Dispense 2 ul/well media
2. Dispense 23 nl/well compounds
3. Dispense 4 ul/well Giardia trophozoites at a concentration of 100 cells/well
4. Incubate 48 hrs at 37 deg C anaerobically
5. Dispense 4 ul/well ATPLite 1-Step Luminescence assay kit
6. Incubate 15-30 min at room temperature
7. Read luminescence signal on ViewLux plate reader
Background: In qHTS, concentration-response curves come from the screen itself.
Turning to `O=C(Nc1ccccc1N1CCOCC1)c1ccc([N+](=O)[O-])s1`, the Potency is 2.05 µM (active).

For the molecule `O=C(Nc1ccccc1N1CCOCC1)c1ccc([N+](=O)[O-])o1`, the Potency was 1.3 µM (active).

On to `CNc1nnc(-c2ccc(N(C)C)cc2)s1`, for which the Potency was 3.26 µM (active).

Regarding `Cn1c(/C(C#N)=C(\O)c2ccc([N+](=O)[O-])s2)nc2ccccc21`, the Potency is 1.16 µM (active).

Consider `O=[N+]([O-])c1ccccc1S(=O)(=O)Oc1ccccc1/C=N/n1cnnc1`, for which the Potency is 2.05 µM (active).

Take `O=C(NCCCO)c1cc([N+](=O)[O-])cc2c1C=Cc1ccccc1O2`: the Potency is 11.6 µM (active).

Regarding `Cc1ccnn1CC(=O)N/N=C/c1ccc([N+](=O)[O-])s1`, the Potency is 3.65 µM (active).

`Cn1nc(-c2cccnc2)nc2c(=O)n(C)c(=O)nc1-2`: the Potency is 4.1 µM (active).

With `CC1C/C(=C/c2ccncc2)C(=O)/C(=C/c2ccncc2)C1` (stereo not given), the Potency was 11.6 µM (active).

For the molecule `Cc1ncc([N+](=O)[O-])n1CCOC(=O)NC(NCc1ccccc1Cl)C(Cl)(Cl)Cl` (stereo not given), the Potency is 0.146 µM (active).

In the case of `CCOC(=O)C1=C(C)N=c2s/c(=C/c3cccc([N+](=O)[O-])c3O)c(=O)n2C1c1ccc(OC)cc1OC` (stereo not given), the Potency is 1.83 µM (active).

Take `Cc1oc2c(c1C(=O)N1CCC(C)CC1)C(=O)c1ccccc1C2=O`: the Potency was 3.65 µM (active).

Turning to `O=C(CSc1ccsc1[N+](=O)[O-])NCc1ccccc1`, the Potency is 1.16 µM (active).

Take `CS(=O)(=O)N1CCN(c2ccc(NC(=O)c3ccc([N+](=O)[O-])o3)cc2)CC1`: the Potency is 0.579 µM (active).

Take `Cc1ccc(NC(=O)Cn2cnc([N+](=O)[O-])c2)cc1C`: the Potency is 8.18 µM (active).

`O=[N+]([O-])c1cncc([N+](=O)[O-])c1Nc1cccc(O)c1`: the Potency was 3.26 µM (active).

With `CCn1nnc(NC(=O)c2ccc([N+](=O)[O-])o2)n1`, the Potency is 1.45 µM (active).

Turning to `CC1(C(=O)N/N=C/c2ccc([N+](=O)[O-])o2)CC1(Br)Br` (stereo not given), the Potency was 0.65 µM (active).

Take `CCCNC(=O)Cn1c(=O)n(C)c2ccccc21`: the “activity change, negative = killing” value was 2.52%.

For the molecule `Cc1c(N=Nc2ccc(O)cc2)c(=O)n(-c2ccccc2)n1C`, the Potency is 5.16 µM (active).

As for `Cc1ncc([N+](=O)[O-])n1CCOC(=O)NC(NCc1ccccc1)C(Cl)(Cl)Cl` (stereo not given), the Potency was 0.206 µM (active).

In the case of `CC(=O)Nc1ccc(NS(=O)(=O)c2ccc(C)cc2)c([N+](=O)[O-])c1`, the Potency is 0.516 µM (active).

Take `CC1CCN(c2ccc(-c3ccc(NC(=O)C(F)(F)F)cc3)nn2)CC1`: the Potency is 1.83 µM (active).

Consider `CN(C)C(=O)C[n+]1ccc(C(N)=O)cc1`, for which the “activity change, negative = killing” value is -26.8%.

Take `N#Cc1c(N2CCN(c3ccc([N+](=O)[O-])cc3)CC2)[n+](=O)c2ccc(Cl)cc2n1[O-]`: the Potency was 1.3 µM (active).

As for `Cc1ccc2nc(N/N=C\c3ccc([N+](=O)[O-])o3)nc(-c3ccccc3)c2c1`, the Potency is 0.46 µM (active).

Turning to `CC1(C)Oc2ccc3ccc(=O)oc3c2C(/C=N/O)C1=O` (stereo not given), the “activity change, negative = killing” value was 5.31%.

On to `COc1ccc(/C=C/c2ccc3ccccc3n2)cc1OC`, for which the Potency is 4.6 µM (active).

On to `CC(C)(C)C1C/C(=C/c2ccccn2)C(=O)/C(=C/c2ccccn2)C1` (stereo not given), for which the Potency was 6.5 µM (active).

As to `CN(C)CCCn1cnc2c(c1=N)C(c1ccccc1)c1ccc3ccccc3c1O2` (stereo not given), the Potency is 20.5 µM (active).

For the molecule `Cc1nnc(N/N=C/c2cccs2)[nH]c1=O`, the “activity change, negative = killing” value is 0.18%.

As to `NC(=O)c1ccc(NC(=O)COc2ccc([N+](=O)[O-])cc2Cl)cc1`, the Potency is 1.16 µM (active).

Regarding `O=C(Nc1ccc2oc(-c3ccccc3F)nc2c1)c1ccc([N+](=O)[O-])o1`, the Potency was 0.818 µM (active).

As for `O=C(CSc1ccc(Cl)cc1)N/N=C/c1ccc([N+](=O)[O-])o1`, the Potency was 0.818 µM (active).

For the molecule `CC(Oc1cccnc1[N+](=O)[O-])C(=O)Nc1ccc(F)cc1` (stereo not given), the Potency was 5.16 µM (active).

`Cc1ccc(CSc2nc3ccncc3[nH]2)cc1`: the Potency is 0.259 µM (active).

Regarding `O=C(CCCn1cnc([N+](=O)[O-])n1)Nc1cccc(Cl)c1Cl`, the Potency is 3.65 µM (active).

With `Cc1onc(NC(=O)c2ccc([N+](=O)[O-])o2)c1Br`, the Potency is 1.63 µM (active).

On to `Cc1ccc(SCCNC(=O)c2ccccc2F)cc1`, for which the “activity change, negative = killing” value was -19.2%.

On to `COc1ccc(/C=C/c2ccc3ccccc3n2)c(OC)c1`, for which the Potency is 2.31 µM (active).

As to `COC(=O)N/N=C/c1ccc([N+](=O)[O-])s1`, the Potency was 4.1 µM (active).

With `CCOC(=O)c1nnn(-c2ccc([N+](=O)[O-])cc2[N+](=O)[O-])c1C`, the Potency was 8.18 µM (active).

Turning to `CC(Oc1cccnc1[N+](=O)[O-])C(=O)Nc1cccc(Cl)c1` (stereo not given), the Potency is 3.65 µM (active).

For the molecule `Cc1ccc(NC(=O)c2ccc([N+](=O)[O-])o2)cc1S(=O)(=O)N1CCOCC1`, the Potency is 0.729 µM (active).

Take `CN(C)c1ccc(/C=C/c2ccc3ccccc3[n+]2[O-])cc1`: the Potency is 1.03 µM (active).
